Data from PubChem BioAssay AID2284358 (EPA ToxCast).
Records with an inconclusive call do not appear. The source made the active and inactive calls. Rule for the calls: active = hit-call score of the fitted dose curve at least 0.9, where 1 is the maximum; inconclusive = response in the unintended direction; inactive = score below 0.9.

target: zebrafish Retinoid X Receptor beta (RXRb), rxrba (gene 30530) (UniProt Q7SYN5); test: ATG_zfRXRb_EcoTox2: Attagene TRANS-FACTORIAL EcoTox-2 HepG2 Assay for zebrafish Retinoid X Receptor beta (RXRb)
Sequence (Q7SYN5 whole entry, looked up): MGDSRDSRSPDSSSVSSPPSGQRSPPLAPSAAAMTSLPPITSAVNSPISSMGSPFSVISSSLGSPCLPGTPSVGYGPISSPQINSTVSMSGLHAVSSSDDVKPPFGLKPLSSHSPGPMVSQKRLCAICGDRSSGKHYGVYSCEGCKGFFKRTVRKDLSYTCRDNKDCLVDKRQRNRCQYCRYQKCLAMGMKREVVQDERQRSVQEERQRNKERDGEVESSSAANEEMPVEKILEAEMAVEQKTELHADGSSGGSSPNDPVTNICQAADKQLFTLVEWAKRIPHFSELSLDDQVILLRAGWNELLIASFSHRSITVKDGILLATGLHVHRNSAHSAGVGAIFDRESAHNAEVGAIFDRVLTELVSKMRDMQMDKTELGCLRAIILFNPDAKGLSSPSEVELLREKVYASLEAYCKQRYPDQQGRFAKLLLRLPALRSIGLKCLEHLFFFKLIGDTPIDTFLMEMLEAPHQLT
Procedure: ATG_EcoTox2 is a cell-based, multiplexed assay created by modifying the existing Attagene TRANS-FACTORIAL system to include a panel of nuclear receptors from some or all the following species: human (Homo sapiens), african clawed frog (Xenopus laevis), rainbow trout (Oncorhynchus mykiss), japanese medaka (Oryzias latipes), and zebrafish (Danio rerio). The ECOTOX2-FACTORIAL format uses HepG2, a human liver cell line, with measurements taken at 24 hours after chemical dosing in a 24-well plate. ATG_zfRXRb_EcoTox2 is one of 29 assay components calculated in the ATG_EcoTox2 assay. It is designed to make measurements of mRNA induction, a form of inducible reporter, as detected with fluorescence intensity signals by Reverse transcription polymerase chain reaction (RT-PCR) and Capillary electrophoresis technology.The assay endpoint ATG_zfRXRb_EcoTox2 was analyzed in the positive analysis fitting direction relative to DMSO as the negative control and baseline of activity. Using a type of inducible reporter, measures of mRNA for gain-of-signal activity can be used to understand the reporter gene at the transcription factor-level as they relate to the gene RXRb. Furthermore, this assay endpoint can be referred to as a primary readout, because this assay has produced multiple assay endpoints where this one serves a reporter gene function. […]
Human liver HepG2 cells are transiently transfected with multiple reporter transcription units (MRTUs) in 6-well plates using FuGene 6 reagent (Roche; 3 ml FuGene/1 mg DNA). […] A major difference between the CIS and TRANS system is that in CIS activities of endogenous TFs are measured, whereas the TRANS assay evaluates changes in activities of exogenous, chimeric NR-Gal4 proteins. […] The fragments were purified using Qiaquick PCR columns (Qiagen), analyzed on an ABI 3130xL genetic analyzer (Applied Biosystems) with peak positions identified by using a set of X-rhodamine (ROX)-labeled MapMarker1000 molecular weight standards (BioVentures). […]

| Compound | outcome | AC50 |
| --- | --- | --- |
| O=S(=O)(O)C(F)(F)C(F)(F)C(F)(F)C(F)(F)C(F)(F)C(F)(F)F | inactive |  |
| [Cl][Sn]([c]1ccccc1)([c]1ccccc1)[c]1ccccc1 |  | 95.2 nM (active) |
| O=P(Oc1ccccc1)(Oc1ccccc1)Oc1ccccc1 | inactive |  |
